Assay outcomes as filed in PubChem BioAssay.
NPC1 prom act – activates the NPC1 promoter; Huh7 NPC1 promoter luciferase reporter, 24 h; Potency, µM (titrated, usually from 9.22 µM), hits mostly activators; actives 2.4% (n = 320,000); AID 485313; further: nearly all actives have a fitted effect of over 60% in size
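Luciferase expression driven by the NPC1 promoter was measured in stably transfected Huh7 cells after a 24 h compound incubation, using a luciferase reagent and a luminescence read.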
FLuc counter – firefly luciferase modulation, counter-screen for miR-21 project; P08659; Potency, µM (doses to about 57.5 µM), usual class: inhibitors; actives 6.9% (n = 360,000); purified FLuc, Km substrates, luminescence inhibition; further: nearly all actives have a fitted effect of over 55% in size
Target sequence (P08659 whole entry, looked up): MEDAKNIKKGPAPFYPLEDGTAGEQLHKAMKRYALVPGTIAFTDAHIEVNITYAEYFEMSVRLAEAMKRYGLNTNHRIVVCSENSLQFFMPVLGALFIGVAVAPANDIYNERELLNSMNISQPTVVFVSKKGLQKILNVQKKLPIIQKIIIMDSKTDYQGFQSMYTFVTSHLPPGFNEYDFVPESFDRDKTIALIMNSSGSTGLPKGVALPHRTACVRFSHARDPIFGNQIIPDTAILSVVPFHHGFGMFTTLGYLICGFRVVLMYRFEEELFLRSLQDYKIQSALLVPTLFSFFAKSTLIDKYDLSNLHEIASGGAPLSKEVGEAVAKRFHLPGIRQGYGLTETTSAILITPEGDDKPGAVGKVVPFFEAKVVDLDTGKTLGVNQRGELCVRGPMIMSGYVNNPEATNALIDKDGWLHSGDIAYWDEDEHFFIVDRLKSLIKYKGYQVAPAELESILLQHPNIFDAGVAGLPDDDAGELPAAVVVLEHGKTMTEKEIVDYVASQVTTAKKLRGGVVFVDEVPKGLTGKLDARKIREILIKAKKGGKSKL
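Purified P. pyralis luciferase (10nM final) with 10uM D-luciferin and 10uM ATP (Km levels) in 50mM Tris acetate pH 7.5, 10mM Mg acetate, 0.01% Tween-20, 0.05% BSA; qHTS 6-point titration, ~60 µM downward; luminescence read.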
ELG1 repair inh – blocks ELG1-dependent DNA repair in HEK293T cells. actives 2.3% (n = 330,000). HEK293T ELG1-luciferase reporter, luminescence, 16 h; DNA damage induced by 5-fluorouridine. Potency, µM (highest dose often 46.1 µM), hits mostly inhibitors. AID 504467; further: nearly all actives have a fitted effect of over 55% in size
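DMSO vehicle served as the neutral condition. Each well held 2,000 cells given 5-fluorouridine plus compound; after 16 hr at 37 °C/5% CO2, ONE-Glo was added and luciferase measured 30 min later.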
Rab9 prom act – Rab9 promoter activation. Huh7 Rab9 promoter-luciferase reporter, luminescence, 24 h. Potency, µM (doses to about 9.22 µM), actives largely listed as activators. actives 2.8% (n = 320,000). AID 485297; further: nearly all actives have a fitted effect of over 60% in size
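Steps: seed 1500 Huh7 Rab9-luc cells per well, rest 2 h at 37 °C; add compound in DMSO; incubate 24 h; add luciferase reagent, 10 min ambient; read luminescence.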
ELG1 genotoxic – genotoxicity induction in ELG1-luciferase HEK293T cells; Potency, µM (series often up to 46 µM), most hits filed as activators; actives 1.3% (n = 330,000); HEK293T ELG1-luciferase reporter, luminescence, 16 h; further: nearly all actives have a fitted effect of over 60% in size
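Cells (2,000/well) expressing the ELG1-luciferase fusion are dosed by pin tool and kept 16 hr at 37 °C, 5% CO2. Signal comes from ONE-Glo luciferase reagent after 30 min at room temperature.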
SMN2 splice enh – enhancers of SMN2 splice variant expression; Potency, µM (titrated, usually from 46.1 µM), usual class: activators; actives 2.8% (n = 210,000); HEK293 SMN2-luciferase splicing reporter, luminescence, 30-36 h; AID 1458; further: nearly all actives have a fitted effect of over 55% in size
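HEK293 cells carry an SMN2 […]–luciferase reporter in which exon 7 inclusion puts luciferase in frame. Cells were plated 10-12 h before compound addition, then incubated 30-36 h at 37C. ONE-Glo luminescence was read; sodium butyrate at 4.5 mM final served as control.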
Of the large screens only hits and unclear results are named; the others gave an inactive call. Most compounds without a hit are left out; they make up all but 9.4% or so of the library. The call rests on the fitted dose curve; in most records, active means well fitted curve in the direction sought with a large enough effect; inconclusive means small, poorly fitted or top-dose-only effect, or another doubt; inactive means no such curve, though single readings can be large; an effect the other way counts as inactive or inconclusive.

C/C=C\C=C/C(=O)Nc1cccc(C2=NOC3(C2)C[C@@H](C(N)=O)N(C(=O)/C=C/CC)C3)c1 (some centres undefined)	FLuc counter 17µM, ELG1 repair inh inconclusive (no result: SMN2 splice enh)
CCc1ccc(C(=O)c2cn(CC(=O)Nc3cc(F)ccc3F)c3nc(C)ccc3c2=O)cc1	none (no result: NPC1 prom act, ELG1 repair inh, Rab9 prom act, ELG1 genotoxic, SMN2 splice enh)
COc1ccc2nc3ccccc3nc2c1N	NPC1 prom act 2.2µM, FLuc counter 4.8µM, ELG1 repair inh inconclusive, Rab9 prom act 3.2µM, ELG1 genotoxic 18µM (no result: SMN2 splice enh)
Cn1c(=O)c2[nH]c(COCc3nc4c([nH]3)c(=O)n(C)c(=O)n4C)nc2n(C)c1=O	none (no result: NPC1 prom act, FLuc counter, ELG1 repair inh, Rab9 prom act, ELG1 genotoxic)
O=C(/C=C/c1cccs1)N1CCCCC1	FLuc counter inconclusive, ELG1 repair inh inconclusive, ELG1 genotoxic inconclusive, SMN2 splice enh 18µM
COc1ccc(C(=O)Oc2ccc3oc(=O)sc3c2)cc1	FLuc counter 11µM, ELG1 repair inh inconclusive, ELG1 genotoxic inconclusive
CCOc1ccc2c(c1)nc(SCC(=O)c1cccs1)n2C	NPC1 prom act inconclusive, FLuc counter 12µM, ELG1 repair inh inconclusive, ELG1 genotoxic inconclusive
Cc1ccc2c(=O)cc(C(=O)Nc3c(C(=O)c4ccccc4)oc4ccccc34)oc2c1C	none (no result: NPC1 prom act, ELG1 repair inh, Rab9 prom act, ELG1 genotoxic)
Cc1cccc(NC(=O)C(=O)NCCc2sc(-c3ccccc3)nc2C)c1C	none (no result: NPC1 prom act, ELG1 repair inh, Rab9 prom act, ELG1 genotoxic, SMN2 splice enh)
CCc1ccc(C(=O)c2cn(CC(=O)Nc3ccc(C)c(C)c3)c3ccccc3c2=O)cc1	none (no result: NPC1 prom act, ELG1 repair inh, Rab9 prom act, ELG1 genotoxic)
CCN1CCN(CCCNC(=O)c2cc3c(=O)n(C)c4ccccc4c3s2)CC1	SMN2 splice enh inconclusive (no result: NPC1 prom act, ELG1 repair inh, Rab9 prom act, ELG1 genotoxic)
COc1ccc(Cn2c(C(=O)O)c(CNCc3ccco3)c3ccc(OC)cc32)cc1	none (no result: NPC1 prom act, ELG1 repair inh, Rab9 prom act, ELG1 genotoxic, SMN2 splice enh)
COc1ccccc1CNC(=O)CSc1ncc(S(=O)(=O)c2ccc(C)c(Cl)c2)c(=O)[nH]1	FLuc counter 13µM (no result: NPC1 prom act, ELG1 repair inh, Rab9 prom act, ELG1 genotoxic, SMN2 splice enh)
COC(=O)c1ccc(CNC(=O)COC(=O)/C=C/c2ccc(O)c(OC)c2)cc1	ELG1 repair inh inconclusive (no result: NPC1 prom act, FLuc counter, Rab9 prom act, SMN2 splice enh)
Cc1ccc(N2CC(c3nnc(NC(=O)c4ccco4)s3)CC2=O)cc1Cl (centres undefined)	none (no result: NPC1 prom act, ELG1 repair inh, Rab9 prom act, ELG1 genotoxic, SMN2 splice enh)
CN(C)S(=O)(=O)c1ccc2nc(NC(=O)c3cccnc3)sc2c1	FLuc counter 3.8µM, SMN2 splice enh 14µM (no result: NPC1 prom act, ELG1 repair inh, Rab9 prom act, ELG1 genotoxic)
C/C(=N\OCc1ccc(C#N)cc1)c1ccccc1	NPC1 prom act inconclusive, FLuc counter 11µM, ELG1 repair inh inconclusive, Rab9 prom act 3.2µM, ELG1 genotoxic 18µM, SMN2 splice enh 16µM
Cc1ccc(C(=O)c2cn(Cc3cc(C)ccc3C)c3nc(C)ccc3c2=O)cc1	none (no result: NPC1 prom act, ELG1 repair inh, Rab9 prom act, ELG1 genotoxic)
N=C(c1ccc2ccccc2c1)c1ccccc1Cc1ccccc1	none (no result: NPC1 prom act, FLuc counter, ELG1 repair inh, Rab9 prom act, ELG1 genotoxic)
COc1ccc2oc(=O)c(-c3csc(Nc4cccc(O)c4)n3)cc2c1	FLuc counter 1.7µM, ELG1 repair inh 26µM, SMN2 splice enh inconclusive
O=[N+]([O-])c1ccc(CN2CCCCCC2)cc1	none (no result: SMN2 splice enh)
COc1cccc(OCc2nc3ccccc3n2CCOc2ccc(C)cc2)c1	none (no result: NPC1 prom act, ELG1 repair inh, Rab9 prom act, ELG1 genotoxic)
Cc1cc(C(=O)Nc2ccc3ccccc3c2)oc1C	NPC1 prom act 0.631µM, FLuc counter 2.13µM, ELG1 repair inh inconclusive, Rab9 prom act 0.794µM, ELG1 genotoxic 9.2µM (no result: SMN2 splice enh)
COC(=O)c1sc(-c2ccc(C(C)(C)C)cc2)cc1NC(=O)c1ccccc1C(=O)O	FLuc counter 11µM, ELG1 repair inh inconclusive (no result: SMN2 splice enh)
Cc1ccc(CNC(=O)Cc2c(C)c3cc4c(C)coc4cc3oc2=O)cc1	none (no result: NPC1 prom act, ELG1 repair inh, Rab9 prom act, ELG1 genotoxic)
O=C(NC(=S)NNC(=O)c1ccccc1O)c1ccco1	FLuc counter 21µM
CCCCn1c(=O)[nH]c(=O)c2c1nc(-c1ccsc1)n2Cc1ccccc1	ELG1 repair inh 18µM, SMN2 splice enh inconclusive
CCCc1nc(SCC(=O)Nc2cc(C)on2)c2ccccc2n1	ELG1 repair inh 26µM
COc1ccc(OC)c(/C=N/NC(=O)Cc2nc3ccccc3[nH]2)c1	none
Cn1c(-c2ccc3c(c2)OCO3)cnc1NCc1ccccc1Cl	FLuc counter 12µM, ELG1 repair inh inconclusive, Rab9 prom act inconclusive, SMN2 splice enh inconclusive
COc1ccc(NC(=O)CSc2ccc3nc(-c4ccccc4)cn3n2)cc1OC	none (no result: NPC1 prom act, ELG1 repair inh, Rab9 prom act, ELG1 genotoxic, SMN2 splice enh)
